# An excerpt weighted towards active compounds, which were near 2.8% of everything screened.
# GLP1R ag: GLP-1 receptor (human) agonism | HEK293 GLP-1R CRE-luciferase, luminescence, 4-6 h; cells express a hypersensitive GLP-1R form | Potency, µM (titrated, usually from 45.6 µM), for the others: top-dose activation, usual class: activators | AID 624172 | P43220 | hit rate 0.007% among 380,000; also: potency is read from the fitted curve at half-maximal effect; % of control where 0% means no effect
# HEK293 tox: cytotoxicity counter-screen for GLP-1 receptor inverse agonists; HEK293 cAMP-luciferase reporter cells, luminescence, 24 h; Potency, µM (highest dose often 38.3 µM), without a hit: at the highest dose activity change, negative = inhibition, most hits filed as inhibitors; hit rate 0.13% among 410,000;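 also: loss of luciferase light is scored as toxicity; potency is read from the fitted curve at half-maximal effect; % is scaled to controls: 0 for no effect and ±100 for the full control effect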
#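 Cells in DMEM/10% Nu serum/1% pen-strep, 1536-well format. Pre-incubated 12 h, dosed with 23 nL compound, incubated a further 24 h. Luciferase detection, 12 min at room temp, luminescence.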
# KCNH2 3.1 block: blocks the human KCNH2 3.1 channel isoform; activity change, % (tested at about 1.8 µM); U2OS KCNH2 3.1, thallium flux FluxOr; active compounds read low; hit rate 0.95% among 340,000;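 active = maximum activity change below -70%; inconclusive = maximum activity change from -70% to -50%; inactive = maximum activity change above -50%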;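 also: thallium influx rate constant from kinetic fluorescence after stimulation buffer; % is scaled to controls: 0 for no effect and ±100 for the full control effect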
#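 Kinetic fluorescence (2 min after stimulation buffer) measures Tl+ influx through KCNH2 3.1 expressed by viral transduction in U2OS cells; the rate constant is normalized against DMSO controls serving as positive and negative references.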
# GLS inh: glutaminase GLS (human) inhibition; hit rate 0.21% among 410,000; GLS enzymatic activity, qHTS titration; O94925; Potency, µM (titrated, usually from 45.5 µM), for inactives: at the highest dose activity change, negative = inhibition, hits mostly inhibitors; also: potency is read from the fitted curve at half-maximal effect; % is scaled to controls: 0 for no effect and ±100 for the full control effect
# Target sequence (O94925 whole entry, looked up): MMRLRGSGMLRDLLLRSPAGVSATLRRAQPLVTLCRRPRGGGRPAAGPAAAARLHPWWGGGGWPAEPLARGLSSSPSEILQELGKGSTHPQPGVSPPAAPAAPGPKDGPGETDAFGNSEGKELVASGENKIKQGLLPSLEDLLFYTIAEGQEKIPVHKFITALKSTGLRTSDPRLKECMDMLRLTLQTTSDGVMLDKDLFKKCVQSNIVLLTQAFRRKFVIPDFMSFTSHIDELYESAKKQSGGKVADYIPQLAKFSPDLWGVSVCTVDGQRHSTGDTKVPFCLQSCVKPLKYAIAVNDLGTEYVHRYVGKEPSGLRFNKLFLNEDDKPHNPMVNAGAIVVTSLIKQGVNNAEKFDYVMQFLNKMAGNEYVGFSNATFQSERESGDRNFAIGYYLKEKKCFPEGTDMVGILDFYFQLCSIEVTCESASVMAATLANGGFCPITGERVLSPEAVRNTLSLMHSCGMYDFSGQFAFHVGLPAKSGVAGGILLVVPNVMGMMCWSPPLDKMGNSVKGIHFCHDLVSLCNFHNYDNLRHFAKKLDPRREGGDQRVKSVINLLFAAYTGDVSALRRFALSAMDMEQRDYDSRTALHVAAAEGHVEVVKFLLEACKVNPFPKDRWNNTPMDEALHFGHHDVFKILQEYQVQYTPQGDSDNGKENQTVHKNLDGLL
#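 Glutamate formation by hKGA was monitored fluorometrically using coupled glutamate oxidase, HRP and Amplex Red. Substrate was added as 1 mM L-glutamine solution; incubation was 30 min at RT after an initial read.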
# hERG WT inh: inhibitors of human wildtype KCNH2 potassium channel; Q12809; U2OS, BacMam KCNH2, thallium flux FluxOr; active compounds read low; activity change, % at 1.84 µM; hit rate 0.37% among 340,000; AID 720551;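 active = maximum activity change below -70%; inconclusive = maximum activity change between -70% and -50%; inactive = maximum activity change above -50%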; also: % is scaled to controls: 0 for no effect and ±100 for the full control effect
#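 U2OS cells were transduced with wild-type KCNH2 virus (2.03 x 10^8 / mL) for 4 h at room temperature, then cultured overnight at 37 C. Thallium flux was read with FluxOr dye. Rate constants were normalized to DMSO controls.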
# GLP-1R inv ag: inverse agonists of human GLP-1 receptor; AID 624417; Potency, µM (top dose mostly 38.3 µM), for the others: at the top dose activity change, negative = inhibition, most hits filed as inhibitors; hit rate 1.6% among 410,000; HEK293 GLP-1R CRE-luciferase, luminescence, 24 h; GLP-1R form is constitutively active; also: potency is read from the fitted curve at half-maximal effect; % is scaled to controls: 0 for no effect and ±100 for the full control effect; nearly all actives have a fitted effect of over 55% in size
#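 Cells are plated, allowed 12 hours at 37 deg C, then treated with compounds for 24 hr before luciferase detection reagent is added and luminescence is read after 12 min at room temperature. The HEK293 line carries constitutively active GLP-1R with a cAMP-responsive reporter.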
# Active calls of the source: *; ? = inconclusive; . = no result given. Unless noted, calls follow the shape of the dose curve; as a rule, active = well fitted curve in the direction sought with a large enough effect; inconclusive = small, poorly fitted or top-dose-only effect, or another doubt; inactive = no such curve, though single readings can be large; an effect the other way counts as inactive or inconclusive.
SMILES,GLP1R ag,HEK293 tox,KCNH2 3.1 block,GLS inh,hERG WT inh,GLP-1R inv ag
Cc1ccc(N2CCN(C(=O)Nc3cccc([N+](=O)[O-])c3)CC2C)cc1 (configuration not stated),7%,-7%,-74*,15%,-77*,?
COc1cc(C)c(C)cc1S(=O)(=O)NC1CC(C)(C)NC(C)(C)C1,16%,-2%,-1,?,15,-21%
O=C(CN1CCN(c2ccccc2Cl)CC1)NC1CCCc2ccccc21 (configuration not stated),3%,1%,0,0%,-4,10µM*
O=C(NC(=S)N1CCN(c2ccc(Cl)cc2[N+](=O)[O-])CC1)c1cccs1,-22%,5.6µM*,-13,1%,-48,10µM*
CCCOc1ccc(C(=O)N2CCN(c3ccc(NC(=O)CC)cc3Cl)CC2)cc1,-16%,-10%,-86*,-10%,-48,-11%
CCOC(=O)c1cccc(NC(=O)CC2C(=O)N(c3ccccc3)C(=O)N2Cc2ccco2)c1 (configuration not stated),.,0%,.,-5%,.,-7%
O=C(NC(=S)N1CCc2ccccc21)c1ccccc1,-14%,4µM*,-15,22%,-28,?
CC(C)(C)c1ccc(C(=O)NC(=S)N2CCCCCC2)cc1,1%,?,1,0%,-37,7.1µM*
Cc1[nH]c2ccc(C(=O)N3CCN(c4ccccc4Cl)CC3)cc2c1C,-1%,0%,-30,-2%,-78*,?
CC(Oc1ccc(Cl)cc1)C(=O)N1CCN(C(=O)c2ccco2)CC1 (configuration not stated),-6%,1%,-164*,-2%,-129*,10%
CC(=O)N(c1cc(C)ccc1C)c1ccccc1[N+](=O)[O-],10%,-15%,-6,-13%,0,?
O=[N+]([O-])c1cc(Cl)ccc1N1CCCCC1,6%,7%,-5,-11%,-2,4%
O=[N+]([O-])c1cc(Cl)ccc1N1CCN(c2ccccc2O)CC1,19%,-1%,-6,16µM*,-4,?
Cc1c(N=C2SCC(=O)N2/N=C/c2ccccc2Cl)c(=O)n(-c2ccccc2)n1C,3%,14%,3,1%,1,-29%
Cc1nc(S/C(=C\c2ccc(-c3ccc(C(=O)O)c(Cl)c3)o2)C(=O)O)n[nH]1,-3%,-11%,-4,16µM*,-6,12%
CC[C@H](c1ccccc1)c1noc(CCN(CC)CC)n1,6%,.,.,6%,.,.
C[C@@H]1CC=C[C@@H]2[C@H]1C(=O)N(Cc1ccccc1)[C@H]2c1ccccc1Br,1%,1%,-9,4%,5,-11%
O=C(COC(=O)/C=C/c1ccc([N+](=O)[O-])cc1)NC(c1ccccc1)c1ccccc1,-3%,-25%,-11,2%,-133*,4%
CCCCCCN1C[C@@H](n2cc(-c3ccc(F)cc3)nn2)[C@H](O)C[C@@H]1c1ccc(OC)cc1,-2%,?,-17,1%,-6,3.2µM*
O=C(c1ccc(F)cc1)C1CCN(Cc2cn[nH]c2-c2ccc(F)cc2)CC1,15%,-16%,-80*,-10%,-22,?
Cc1[nH]n2c(=O)cc(C(C)C)nc2c1-c1ccccc1,-2%,-17%,7,24%,4,-21%
CN(CC(=O)Nc1c(Cl)cccc1Cl)C(=O)c1cc(S(=O)(=O)N(C)C)ccc1N1CCCC1,2%,18%,18,-12%,11,-6%
Cc1ccc(Cl)cc1N1CCN(C(CC(C)C)c2nnnn2CC2CCCO2)CC1 (configuration not stated),-18%,-1%,-10,-7%,3,-3%
CN(C)CCCN(C(=O)c1ccco1)c1nc(-c2ccc(Cl)cc2)cs1,11%,?,-80*,5%,1,?
Cc1ccc(C(=O)C2CCN(C(=O)c3ccc(C)cc3)CC2)cc1,-7%,0%,-1,4%,.,8.9µM*
SMILES,GLP1R ag,HEK293 tox,KCNH2 3.1 block,GLS inh,hERG WT inh,GLP-1R inv ag
COc1ccc2[nH]c3c(c2c1)CCN1C(=O)C(CC(=O)NCCC2=CCCCC2)C[C@H](C(=O)N(C(C)C)C(C)C)[C@@]31C (some centres not stated),-2%,?,-1,6%,-12,10µM*
Cc1ccc(C(=O)N2c3ccc(C)cc3C(C)(c3ccccc3)CC2(C)C)cc1 (configuration not stated),.,7%,.,4%,.,?
COc1ccccc1CNC(=O)CSc1ncc2c(n1)-c1cc(Cl)ccc1N(Cc1ccccc1)S2(=O)=O,.,6%,.,3%,.,-11%
COCCN(CCOC)C(=O)c1cc2c(=O)n3ccccc3nc2n1C,.,179%,.,-9%,.,13%
O=C(Cc1ccc(F)cc1)NCCc1ccccc1,-1%,11%,?,1%,-5,-15%
Cc1onc(-c2c(Cl)cccc2Cl)c1C(=O)NC1C(=O)N2C1SC(C)(C)C2C(=O)O (configuration not stated),3%,3%,-1,13µM*,-5,13%
Cc1ccc2c(cnn2C(=O)CCC(=O)N2CCCCC2C)c1 (configuration not stated),3%,4%,-7,2%,-6,-4%
COc1cccc(CNC23CC4CC(CC(C4)C2)C3)c1OCc1ccccc1,5%,3%,-12,1%,20,?
CC(C)C[C@@H](CO)N(Cc1ccccc1)S(=O)(=O)N(Cc1ccccc1)[C@H](CO)CC(C)C,-3%,?,.,2%,.,?
OC(COC(c1ccc(Cl)cc1)c1ccc(Cl)cc1)CN1CCc2ccccc2C1 (configuration not stated),7%,?,.,6%,-71*,5µM*
COc1c(Cl)cc(C(=O)Nc2ccccc2-c2ccccc2)cc1Cl,-12%,8%,0,13%,2,10µM*
CC1CCCC(NC(=O)CN2C(=O)c3cccnc3Oc3ccc(Cl)cc32)C1C (configuration not stated),10%,-2%,-29,-12%,9,?
CC(NC1=CC(=O)c2cccnc2C1=O)C(O)c1ccccc1 (configuration not stated),-34%,11µM*,-29,0%,1,?
Cn1nccc1NC(=O)Nc1ccc(Cl)cc1,0%,5%,-86*,-1%,-9,12%
CC(=O)c1cc(C)ccc1OC(=O)CCN1C(=O)C2C3c4ccccc4C(c4ccccc43)C2C1=O (configuration not stated),-16%,-11%,-87*,2%,-7,1%
Cn1c(-c2ccc(Cl)cc2)cnc1NCc1cc2c(cc1[N+](=O)[O-])OCO2,-2%,?,-24,12%,49,4µM*
COc1cccc(CN2C(=O)c3ccccc3Sc3ccc(C(=O)NCCc4ccc(C)cc4)cc32)c1,1%,1%,.,-7%,.,-3%
O=C(CN1CCN(S(=O)(=O)N2CCCCC2)CC1)Nc1ccc(Cl)c(Cl)c1,10%,-17%,-3,-6%,-17,8.9µM*
